This is an account of results in PubChem BioAssay (NCI).

SMILES strings stand for the structures. The panel holds about 83,000 compounds, 20% with a hit somewhere; the sample as a whole holds those more often.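 Negative percent growth values reflect cell death: -40 means 40% of the cells present at the start died, and -100 means all died.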 Values without a mark were called inactive. The source made the active and inactive calls. How the source made its calls: active means growth percent below 10; inactive means the rest.

Assay in all cases: NCI-60 one-dose screen, 48 h (100 = growth as untreated, 0 = no growth, -100 = all killed)
Common to all, as to settings: 10 µM unless noted

For assay [1], the system named is EKVX NSCLC.
The subject of assay [2] is SN12C renal.
The subject of assay [3] is UO-31 renal.
The test system of assay [4] is TK-10 renal.
The subject of assay [5] is ACHN renal.
The test system of assay [6] is CAKI-1 renal.
In assay [7] the test system is A498 renal.
Assay [8] concerns CCRF-CEM leukemia.
Assay [9] relates to MOLT-4 leukemia.

As for `O=c1c2cc(F)ccc2sc2c(NCCCNCCO)nc3ccc(Cl)cc3c12`, the growth in [1] was 88.8%; in assay [2] it was 67.4%; in [3] it was 58.5%; in [4] it was 77.1%; in assay [5], 60.8%; in [6], 27.8%. Moreover, the growth in assay [7] was 60.7%; in [8] it was 13.7%; in assay [9], 18.7%.
As for `O=c1oc2ccc(F)cc2c(=O)n1-c1ccc(Cl)cc1F`, the growth was 9.11% (active) in assay [1]; 1.59% (active) in [2]; 1.41% (active) in [3]; 5.92% (active) in assay [4]; 1.55% (active) in assay [5]; -21.5% (active) in [6]. Also, the growth in [7] was -51% (active); in assay [8] it was 12.7%; in assay [9], -5.46% (active).
Take `C#CCn1cc(C=C2C(=O)N(C)C(=O)N(C)C2=O)c2cc(Cl)ccc21`: the growth was 98.1% in assay [1]; 101% in assay [2]; 80.1% in [3]; 106% in [4]; 99.4% in assay [5]; 91.7% in assay [6]. Also, the growth is 70% in [7], 105% in assay [8] and 105% in assay [9].
With `CC1=C(C(=O)OCC2CCN(C(=O)OC(C)(C)C)CC2)[C@H](c2cccc(C#N)c2)C2=C(CC(C)(C)CC2=O)N1`, the growth is 62.6% in assay [1]; 52.9% in [2]; 57.8% in [3]; 69.7% in assay [4]; 35.4% in assay [5]; 52.4% in assay [6]. The growth is 68.3% in assay [7], 40.5% in [8] and 25.3% in [9].
On to `O=C(CCc1nnc2sc(Cc3ccccc3Cl)nn12)c1nc2ncccc2[nH]1`, for which the growth in assay [1] is 94.6%; in assay [2], 87.3%; in [3], 63.5%; in assay [4] it was 128%; in assay [5] it was 94.9%; in assay [6], 74.4%. Moreover, the growth in assay [7] is 87.5%; in assay [8], 103%; in assay [9] it was 86.2%.
For `Cc1nc2ccccc2c(/C=C/c2ccc(F)cc2)c1C(N)=O`, the growth in [1] was 94.8%; in assay [2], 102%; in assay [3] it was 80.9%; in assay [4], 134%; in assay [5], 100%; in [6] it was 87.2%. Also, the growth was 89.2% in [7], 93.6% in assay [8] and 111% in assay [9].
Consider `O=C(Nc1ccc(Cl)cc1F)c1cc(Br)ccc1O`, for which the growth in [1] is 9.24% (active); in [2], 1.01% (active); in assay [3], 5.96% (active); in assay [4] it was 5.64% (active); in assay [5], 2.84% (active); in [6] it was -10.7% (active). The growth in assay [7] is -62.9% (active); in assay [8], 15.1%; in [9], 0.561% (active).
Consider `O=C(Nc1ccc(Cl)cc1F)c1cc(F)ccc1O`, for which the growth was 8.76% (active) in [1]; 3.23% (active) in assay [2]; 5.66% (active) in assay [3]; 14% in [4]; 3.61% (active) in [5]; -14.3% (active) in [6]. Besides, the growth in assay [7] was -55.6% (active); in assay [8], 8.63% (active); in assay [9], -13.3% (active).
Regarding `COc1ccc(Cn2cc(Cn3cc(C=C4C(=O)NC(=O)NC4=O)c4ccccc43)nn2)cc1`, the growth was 99.4% in assay [1]; 85.8% in assay [2]; 56.3% in assay [3]; 83.7% in [4]; 91.4% in assay [5]; 70.1% in assay [6]. The figures for the growth in assay [7], in assay [8] and in [9] were 22.2%, 85% and 75.3%, respectively.
`O=C(Nc1ccc(I)cc1F)c1cc(F)ccc1O`: the growth in assay [1] was 5.82% (active); in assay [2], 0.104% (active); in [3], 6.41% (active); in assay [4], -0.353% (active); in [5], 2.56% (active); in [6], -24.8% (active). The growth in assay [7] was -58.9% (active); in assay [8], 6.38% (active); in [9], -16.4% (active).
Take `Nc1ccc(-n2c(=O)oc3ccc(Cl)cc3c2=O)c(Cl)c1`: the growth in assay [1] was 4.42% (active); in assay [2], -0.532% (active); in assay [3], 0.242% (active); in [4] it was 8.25% (active); in assay [5], 5.28% (active); in [6], -21.5% (active). Further, the growth was -67% (active) in [7], 0.0077% (active) in assay [8] and -33.5% (active) in assay [9].
Regarding `COc1ccc2c(c1)C=C1CSCC3=Cc4cc(OC)ccc4OC13O2`, the growth in assay [1] is 40.3%; in assay [2] it was 28.2%; in [3] it was 44.5%; in assay [4] it was 60.7%; in assay [5], 32.5%; in [6], 37.1%. Besides, the growth was 4.68% (active) in assay [7], 16.1% in assay [8] and 14.3% in assay [9].
Turning to `COc1ccc(/C=C/C(=O)c2c(C)nc3ccccc3c2/C=C/c2ccccc2)cc1O`, the growth is 90.3% in assay [1]; 62.2% in assay [2]; 53.3% in [3]; 125% in [4]; 62.2% in [5]; 52.6% in assay [6]. The growth in [7] is 106%; in assay [8] it was 32.2%; in assay [9], 29.9%.
Take `COc1c(B(O)O)cccc1-c1nc2ccc3[nH]ncc3c2c2c1C1CCC2C1` (stereo not drawn): the growth is 101% in assay [1]; 59.8% in assay [2]; 29.3% in assay [3]; 44.2% in assay [4]; 63.2% in [5]; 1.43% (active) in assay [6]. Besides, the growth in [7] is 87.2%; in [8], 20.5%; in [9], 52.8%.
For the compound `O=c1oc2ccc(Cl)cc2c(=O)n1-c1cc(C(F)(F)F)cc(C(F)(F)F)c1`, the growth in assay [1] is 5.27% (active); in [2], 1.28% (active); in [3] it was 6.17% (active); in assay [4] it was 0.337% (active); in assay [5] it was 3.99% (active); in assay [6], -24.7% (active). The growth in assay [7] was -68.8% (active); in assay [8] it was 5.13% (active); in assay [9] it was -16.9% (active).
`CCOC(=O)c1sc(-c2ccc(OS(=O)(=O)c3ccccc3[N+](=O)[O-])c(C=O)c2)nc1C`: the growth in [1] was 92.3%; in assay [2], 3.63% (active); in assay [3], 57.1%; in [4], 85.5%; in assay [5], 101%; in assay [6], 38.8%. Besides, the growth in assay [7] is -84.6% (active); in assay [8], 12.1%; in [9], 9.88% (active).
For the compound `Cc1ccc(C2CC(c3ccc(Nc4nc(NCCO)nc(Nc5ccc(Cl)cc5)n4)cc3)=NN2c2cc(Cl)cc(Cl)c2)cc1` (stereo not drawn), the growth is 82.7% in assay [1]; 96.4% in assay [2]; 70.4% in [3]; 113% in assay [4]; 95.3% in assay [5]; 73.5% in [6]. Besides, the growth in assay [7] is 79.1%; in assay [8], 96.8%; in [9], 93.7%.
`O=C(c1ccccc1)N(C(=S)NCCc1ccc(Cl)cc1)c1ccc(Cl)cc1`: the growth in [1] was 83.5%; in assay [2], 66.1%; in [3] it was 59.1%; in [4], 44.3%; in assay [5], 64.5%; in [6], 42.1%. The values for the growth in assay [7], in [8] and in assay [9] were 91.4%, 80.7% and -10.7% (active), respectively.
`O=c1oc2ccc(Cl)cc2c(=O)n1-c1ccc(Cl)cc1F`: the growth in [1] is 9.78% (active); in assay [2], 2.13% (active); in assay [3], 6.59% (active); in assay [4], 6.66% (active); in [5], 4.37% (active); in assay [6], -16.8% (active). The results for the growth in assay [7], in [8] and in assay [9] were -71.7% (active), 5.21% (active) and -25.1% (active), respectively.
Regarding `O=C(CCc1nnc2sc(-c3ccc(Cl)cc3Cl)nn12)c1nc2ncccc2[nH]1`, the growth in [1] was -26.2% (active); in assay [2], -7.29% (active); in assay [3], -82% (active); in assay [4], -31.6% (active); in assay [5], -48% (active); in assay [6], -15.7% (active). The growth in [7] was -68.6% (active); in assay [8], 6.98% (active); in assay [9] it was 5.44% (active).
For the compound `OC(c1ccccc1)c1nnc(SCc2ccccc2)n1Cc1ccccc1` (stereo not drawn), the growth in assay [1] is 102%; in [2], 89.7%; in [3], 67.7%; in [4] it was 103%; in [5] it was 86.9%; in assay [6], 97%. In addition, the values for the growth in [7], in [8] and in assay [9] were 90.1%, 75.4% and 99.9%, respectively.
Regarding `COc1ccc(C2Nc3nc(OC)n(C)c(=O)c3N=C3c4ccccc4C(=O)C32)cc1` (stereo not drawn), the growth in assay [1] was 81.9%; in assay [2], 86.6%; in assay [3], 94.2%; in [4], 124%; in assay [5], 85.3%; in [6], 54.4%. In addition, the growth in assay [7] was 105%; in assay [8] it was 87.9%; in assay [9], 77.3%.
Take `O=c1oc2ccc(F)cc2c(=O)n1-c1ccc(Br)cc1F`: the growth was 7.09% (active) in [1]; -4.08% (active) in [2]; 5.26% (active) in [3]; 3.34% (active) in assay [4]; 2.25% (active) in assay [5]; -14.8% (active) in assay [6]. Further, the growth in [7] is -55.4% (active); in [8], 11.1%; in [9], -7.7% (active).
In the case of `COc1ccc(OC)c(/C=C/C(=O)c2c(C)nc3ccccc3c2/C=C/c2ccccc2)c1`, the growth in assay [1] was 79.4%; in assay [2], 58.1%; in assay [3], 60.3%; in assay [4], 112%; in assay [5], 74.6%; in assay [6] it was 54.4%. In addition, the growth in assay [7] is 83.2%; in [8], 9.58% (active); in [9], 10.2%.
For the compound `O=c1oc2ccc(Cl)cc2c(=O)n1-c1ccc(F)cc1F`, the growth in assay [1] was 36.2%; in [2], 4.19% (active); in assay [3] it was -1.33% (active); in assay [4], 21%; in [5] it was 4.18% (active); in assay [6], -14% (active). Besides, the growth in assay [7] was -35.4% (active); in assay [8] it was 13.7%; in [9] it was 9.73% (active).
For the compound `O=C1NC(=S)NC(=O)C1=Cc1cn(Cc2cn(Cc3cccc4ccccc34)nn2)c2ccccc12`, the growth in assay [1] is 96.4%; in assay [2], 94.4%; in assay [3], 67.7%; in assay [4] it was 134%; in [5], 96%; in [6], 80.3%. In addition, the figures for the growth in assay [7], in assay [8] and in assay [9] were 83.7%, 98.7% and 96.2%, respectively.
Take `O=C(COc1cc(O)c2c(=O)cc(-c3ccccc3)oc2c1)Nc1ccccc1C(F)(F)F`: the growth was 51.4% in assay [1]; 27.7% in assay [2]; 17.1% in assay [3]; -13.9% (active) in [4]; 17.8% in assay [5]; 22.3% in [6]. The growth is 55.9% in [7], 58.6% in [8] and 52.1% in assay [9].
